Records with an inconclusive call do not appear. Where a call stands in place of a potency, no number is given. Activity calls are given as the source filed them. Calls come from the whole dose curve; as a rule, active = well fitted curve in the direction sought with a large enough effect; inconclusive = small, poorly fitted or top-dose-only effect, or another doubt; inactive = no such curve, though single readings can be large; an effect the other way counts as inactive or inconclusive. Bridge positions count the residues as written; N and C are the ends. Square brackets hold non-standard residues; d marks the D form. Side chains are listed from the residue outwards. Peptide text beside a SMILES is read from it. * marks the point of attachment. Phg(4-OMe) = COc1ccc([C@H](N)C(=O)O)cc1; d(aIle) = CC[C@H](C)[C@@H](N)C(=O)O; d(aThr) = C[C@@H](O)[C@@H](N)C(=O)O; NMeF = CN[C@@H](Cc1ccccc1)C(=O)O; Isobutyryl = CC(C)C(=O)*

The target of one assay is Luciferin 4-monooxygenase (Photinus pyralis) (UniProt P08659). Nature of the assay: Firefly luciferase counterscreen qHTS: Assay Interference Panel against the NCATS CANVASS Library (AID 1347363). The conditions noted are these: purified firefly luciferase, luminescence inhibition, 5 min; series mostly up to 57.5 µM. Put shortly: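 Luminescence inhibition readout: compounds (11-point qHTS) sat 15 min at room temperature with substrate mix (0.013 mM luciferin and ATP), then firefly luciferase was added and signal read 5 min later.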
Luciferin 4-monooxygenase (Photinus pyralis), sequence (P08659 whole entry, looked up): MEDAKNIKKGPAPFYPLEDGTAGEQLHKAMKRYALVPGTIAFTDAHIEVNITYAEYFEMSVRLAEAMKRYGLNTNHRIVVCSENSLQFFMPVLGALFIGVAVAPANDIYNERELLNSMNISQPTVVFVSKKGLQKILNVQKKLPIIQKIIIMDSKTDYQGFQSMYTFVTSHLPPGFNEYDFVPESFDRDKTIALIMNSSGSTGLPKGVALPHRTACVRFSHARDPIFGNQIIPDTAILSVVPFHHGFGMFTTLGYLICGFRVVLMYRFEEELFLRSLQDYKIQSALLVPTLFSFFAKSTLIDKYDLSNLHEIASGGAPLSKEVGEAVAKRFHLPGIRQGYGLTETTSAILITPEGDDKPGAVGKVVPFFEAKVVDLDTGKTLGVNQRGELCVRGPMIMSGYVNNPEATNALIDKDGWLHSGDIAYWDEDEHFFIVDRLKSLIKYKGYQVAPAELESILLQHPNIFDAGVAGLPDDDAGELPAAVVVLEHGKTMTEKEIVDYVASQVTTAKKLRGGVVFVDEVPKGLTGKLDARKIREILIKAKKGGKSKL
(A counterscreen serves to expose hits that act by an unwanted route or on another target.)
As to `CC(C)C[C@@H]1c2c(O)c(C=O)c(O)c(C=O)c2O[C@]2(C)C=C[C@@H](C(C)C)C[C@H]12`, the Potency entry was “inactive”.

Consider `C/C=C(/C)c1cc(O)c(C)c2c1Oc1cc(O)cc(C)c1C(=O)O2`, for which the Potency result is “inactive”.

Consider `CC(C)[C@]12CC[C@@]3(C)[C@H](C)CC[C@H](O)[C@@]3(CC1)c1cc3c(cc12)[nH]c1ccccc13`, for which the Potency result was “inactive”.

Consider `C[C@H]1C=C[C@H]2CCCC[C@@H]2[C@H]1C(=O)[C@H]1CC2=C(C(=O)O)CCN2C1=O`, for which the Potency result was “inactive”.

As for `C/C=C(/C)c1c(Cl)c(OC)c(C)c2c1Oc1c(Cl)c(O)c(Cl)c(C)c1C(=O)O2`, the Potency entry is “inactive”.

On to `C/C(=C\CC[C@@H](C)[C@H]1CC[C@]2(C)C3=CCC4C(C)(C)[C@@H](O)C[C@@H](O)[C@]4(C)C3[C@H](O)C[C@@]12C)CO` (some centres not stated), for which the Potency result was “inactive”.

In the case of `COC12OC1(C13OC1(OC)C(=O)c1cc4cc(C)oc(=O)c4c(O)c1C3O)C(O)c1c(cc3cc(C)oc(=O)c3c1O)C2=O` (configuration not stated), the Potency entry was “inactive”.

Turning to `CO[C@H]1[C@@H](OC(=O)/C(C)=C\[C@@H]2O[C@@H]2[C@H]2O[C@H]2C)[C@H](O)[C@H](OCC23C[C@@H]4[C@H](C)CC[C@H]4C4(C=O)CC2C=C(C(C)C)C34C(=O)O)O[C@@H]1C` (some centres not stated), the Potency entry was “inactive”.

Tested on in another assay: not listed separately
Nature of the assay: KB-8-5-11 Cancer Cell Toxicity qHTS against the NCATS CANVASS Library (AID 1347364). Note: nearly all actives have a fitted effect of over 75% in size. Note: potency is the fitted concentration of half-maximal effect. As to conditions: KB-8-5-11 MDR cells viability, CellTiter-Glo, 72 h; series mostly up to 46.1 µM. In short, it runs like this: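 KB-8-5-11 cells, 500/well in DMEM + 10% FBS, given compounds in an 11-point series. Incubated 72 h at 37 °C. Viability by CellTiter-Glo luminescence. Confirmation also run with 1 uM tariquidar.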
Background: qHTS replaces the single test concentration by a dilution series.
Consider `C=C1CC[C@@H](Br)C(C)(C)[C@]12CC=C(C)C(=O)C2`, for which the Potency result is “inactive”.

In the case of `COc1cc(/C=C/C(=O)OC[C@@H](Cc2ccc(O)c(OC)c2)[C@@H](COC(=O)/C=C/c2ccc(O)c(OC)c2)Cc2ccc(O)c(OC)c2)ccc1O`, the Potency was 13.2 µM (active).

For `C=C1CC[C@@H](O[C@H]2C[C@@](O)([C@H](C)NC(=O)c3[nH]c(C)c(Cl)c3Cl)[C@H](O)[C@@H](C)O2)[C@@H]2C=C[C@H](C)C(/C(O)=C3/C(=O)[C@H](C(C)C)N([C@@H]4O[C@H](C)[C@H](OC(N)=O)[C@H](OC(C)=O)[C@@H]4OC)C3=O)[C@@H]12` (some centres not stated), the Potency entry was “inactive”.

As to `CC[C@H](C)[C@H]1NC(=O)[C@@H](NC(=O)C(C)C)[C@@H](C)OC(=O)[C@H](COC(=O)CNC(C)=O)NC(=O)[C@@H]([C@@H](C)O)NC(=O)[C@H](Cc2ccccc2)N(C)C(=O)[C@H](c2ccc(OC)cc2)NC1=O` (Isobutyryl-T[d(aIle)][Phg(4-OMe)][NMeF][d(aThr)]S([Gly-Ac]); ester 1-C), the Potency entry is “inactive”.

As to `COc1c(O)cc2c(c1O)C(=O)c1c(coc1C)C2=O`, the Potency entry was “inactive”.

As to `C[C@]12CCC[C@](C)(C(=O)O)[C@@H]1CC[C@@]1(C)c3cocc3CC[C@H]21`, the Potency entry is “inactive”.

`COc1cc(C2OCC3C(c4ccc(O)c(OC)c4)OCC23)ccc1O` (configuration not stated): the outcome is “inactive [at 9.19 µM]”.

Consider `COc1cc(O)c(C(=O)[C@@H]2[C@H](CC=C(C)C)C(C)=CC[C@H]2c2ccccc2)c(O)c1`, for which the Potency is 16.6 µM (active).

In the case of `C[n+]1cc2cc(C(N)=O)[nH]c3c(=N)c(Cl)c(N)c1c23`, the Potency entry is “inactive”.

`COc1cc2c(c(O)c1O)C(=O)c1c(coc1C)C2=O`: the Potency entry was “inactive”.

Take `C/C1=C/[C@@H](C)[C@H](O)[C@@H](O)/C=C/CC/C=C/C(=O)O[C@@H]1[C@H](C)C(=O)CCCC1CC(=O)NC(=O)C1`: the Potency entry is “inactive”.

As to `CN1CC[C@]2(c3cccc4c3N[C@H]3N(C)CC[C@@]43[C@]34CCN(C)[C@H]3Nc3ccccc34)c3ccccc3N[C@H]12`, the Potency was 18.7 µM (active).

`CC(C)C[C@@H]1c2c(O)c(C=O)c(O)c(C=O)c2O[C@]2(C)C=C[C@@H](C(C)C)C[C@H]12`: the Potency result was “inactive”.

Turning to `CO[C@H]1[C@@H](OC(=O)/C(C)=C\[C@@H]2O[C@@H]2[C@H]2O[C@H]2C)[C@H](O)[C@H](OCC23C[C@@H]4[C@H](C)CC[C@H]4C4(C=O)CC2C=C(C(C)C)C34C(=O)O)O[C@@H]1C` (some centres not stated), the Potency entry was “inactive”.

Values taken from PubChem BioAssay (NCATS).
